Data as given in PubChem BioAssay AID624162 (National Center for Advancing Translational Sciences (NCATS), 2012).
The list shows a part of the results. Records with an inconclusive call do not appear. The source made the active and inactive calls. Calls come from the whole dose curve; as a rule, active = well fitted inhibition curve with a large enough effect; inconclusive = small, poorly fitted or top-dose-only effect; inactive = no such curve, though single readings can be large or run the other way.

These molecules were tested against Histone-lysine N-methyltransferase 2A (Homo sapiens) (UniProt Q03164) (assay: qHTS Fluorescence Polarization (FP) Assay for Inhibitors of MLL CXXC domain - DNA interaction: HTRF Assay). Details: MLL CXXC-DNA binding, biochemical; series mostly up to 172 µM; activity change, negative = inhibition: at the top concentration.
Sequence of Histone-lysine N-methyltransferase 2A (Homo sapiens) (Q03164 whole entry, looked up, the tested form may be a part): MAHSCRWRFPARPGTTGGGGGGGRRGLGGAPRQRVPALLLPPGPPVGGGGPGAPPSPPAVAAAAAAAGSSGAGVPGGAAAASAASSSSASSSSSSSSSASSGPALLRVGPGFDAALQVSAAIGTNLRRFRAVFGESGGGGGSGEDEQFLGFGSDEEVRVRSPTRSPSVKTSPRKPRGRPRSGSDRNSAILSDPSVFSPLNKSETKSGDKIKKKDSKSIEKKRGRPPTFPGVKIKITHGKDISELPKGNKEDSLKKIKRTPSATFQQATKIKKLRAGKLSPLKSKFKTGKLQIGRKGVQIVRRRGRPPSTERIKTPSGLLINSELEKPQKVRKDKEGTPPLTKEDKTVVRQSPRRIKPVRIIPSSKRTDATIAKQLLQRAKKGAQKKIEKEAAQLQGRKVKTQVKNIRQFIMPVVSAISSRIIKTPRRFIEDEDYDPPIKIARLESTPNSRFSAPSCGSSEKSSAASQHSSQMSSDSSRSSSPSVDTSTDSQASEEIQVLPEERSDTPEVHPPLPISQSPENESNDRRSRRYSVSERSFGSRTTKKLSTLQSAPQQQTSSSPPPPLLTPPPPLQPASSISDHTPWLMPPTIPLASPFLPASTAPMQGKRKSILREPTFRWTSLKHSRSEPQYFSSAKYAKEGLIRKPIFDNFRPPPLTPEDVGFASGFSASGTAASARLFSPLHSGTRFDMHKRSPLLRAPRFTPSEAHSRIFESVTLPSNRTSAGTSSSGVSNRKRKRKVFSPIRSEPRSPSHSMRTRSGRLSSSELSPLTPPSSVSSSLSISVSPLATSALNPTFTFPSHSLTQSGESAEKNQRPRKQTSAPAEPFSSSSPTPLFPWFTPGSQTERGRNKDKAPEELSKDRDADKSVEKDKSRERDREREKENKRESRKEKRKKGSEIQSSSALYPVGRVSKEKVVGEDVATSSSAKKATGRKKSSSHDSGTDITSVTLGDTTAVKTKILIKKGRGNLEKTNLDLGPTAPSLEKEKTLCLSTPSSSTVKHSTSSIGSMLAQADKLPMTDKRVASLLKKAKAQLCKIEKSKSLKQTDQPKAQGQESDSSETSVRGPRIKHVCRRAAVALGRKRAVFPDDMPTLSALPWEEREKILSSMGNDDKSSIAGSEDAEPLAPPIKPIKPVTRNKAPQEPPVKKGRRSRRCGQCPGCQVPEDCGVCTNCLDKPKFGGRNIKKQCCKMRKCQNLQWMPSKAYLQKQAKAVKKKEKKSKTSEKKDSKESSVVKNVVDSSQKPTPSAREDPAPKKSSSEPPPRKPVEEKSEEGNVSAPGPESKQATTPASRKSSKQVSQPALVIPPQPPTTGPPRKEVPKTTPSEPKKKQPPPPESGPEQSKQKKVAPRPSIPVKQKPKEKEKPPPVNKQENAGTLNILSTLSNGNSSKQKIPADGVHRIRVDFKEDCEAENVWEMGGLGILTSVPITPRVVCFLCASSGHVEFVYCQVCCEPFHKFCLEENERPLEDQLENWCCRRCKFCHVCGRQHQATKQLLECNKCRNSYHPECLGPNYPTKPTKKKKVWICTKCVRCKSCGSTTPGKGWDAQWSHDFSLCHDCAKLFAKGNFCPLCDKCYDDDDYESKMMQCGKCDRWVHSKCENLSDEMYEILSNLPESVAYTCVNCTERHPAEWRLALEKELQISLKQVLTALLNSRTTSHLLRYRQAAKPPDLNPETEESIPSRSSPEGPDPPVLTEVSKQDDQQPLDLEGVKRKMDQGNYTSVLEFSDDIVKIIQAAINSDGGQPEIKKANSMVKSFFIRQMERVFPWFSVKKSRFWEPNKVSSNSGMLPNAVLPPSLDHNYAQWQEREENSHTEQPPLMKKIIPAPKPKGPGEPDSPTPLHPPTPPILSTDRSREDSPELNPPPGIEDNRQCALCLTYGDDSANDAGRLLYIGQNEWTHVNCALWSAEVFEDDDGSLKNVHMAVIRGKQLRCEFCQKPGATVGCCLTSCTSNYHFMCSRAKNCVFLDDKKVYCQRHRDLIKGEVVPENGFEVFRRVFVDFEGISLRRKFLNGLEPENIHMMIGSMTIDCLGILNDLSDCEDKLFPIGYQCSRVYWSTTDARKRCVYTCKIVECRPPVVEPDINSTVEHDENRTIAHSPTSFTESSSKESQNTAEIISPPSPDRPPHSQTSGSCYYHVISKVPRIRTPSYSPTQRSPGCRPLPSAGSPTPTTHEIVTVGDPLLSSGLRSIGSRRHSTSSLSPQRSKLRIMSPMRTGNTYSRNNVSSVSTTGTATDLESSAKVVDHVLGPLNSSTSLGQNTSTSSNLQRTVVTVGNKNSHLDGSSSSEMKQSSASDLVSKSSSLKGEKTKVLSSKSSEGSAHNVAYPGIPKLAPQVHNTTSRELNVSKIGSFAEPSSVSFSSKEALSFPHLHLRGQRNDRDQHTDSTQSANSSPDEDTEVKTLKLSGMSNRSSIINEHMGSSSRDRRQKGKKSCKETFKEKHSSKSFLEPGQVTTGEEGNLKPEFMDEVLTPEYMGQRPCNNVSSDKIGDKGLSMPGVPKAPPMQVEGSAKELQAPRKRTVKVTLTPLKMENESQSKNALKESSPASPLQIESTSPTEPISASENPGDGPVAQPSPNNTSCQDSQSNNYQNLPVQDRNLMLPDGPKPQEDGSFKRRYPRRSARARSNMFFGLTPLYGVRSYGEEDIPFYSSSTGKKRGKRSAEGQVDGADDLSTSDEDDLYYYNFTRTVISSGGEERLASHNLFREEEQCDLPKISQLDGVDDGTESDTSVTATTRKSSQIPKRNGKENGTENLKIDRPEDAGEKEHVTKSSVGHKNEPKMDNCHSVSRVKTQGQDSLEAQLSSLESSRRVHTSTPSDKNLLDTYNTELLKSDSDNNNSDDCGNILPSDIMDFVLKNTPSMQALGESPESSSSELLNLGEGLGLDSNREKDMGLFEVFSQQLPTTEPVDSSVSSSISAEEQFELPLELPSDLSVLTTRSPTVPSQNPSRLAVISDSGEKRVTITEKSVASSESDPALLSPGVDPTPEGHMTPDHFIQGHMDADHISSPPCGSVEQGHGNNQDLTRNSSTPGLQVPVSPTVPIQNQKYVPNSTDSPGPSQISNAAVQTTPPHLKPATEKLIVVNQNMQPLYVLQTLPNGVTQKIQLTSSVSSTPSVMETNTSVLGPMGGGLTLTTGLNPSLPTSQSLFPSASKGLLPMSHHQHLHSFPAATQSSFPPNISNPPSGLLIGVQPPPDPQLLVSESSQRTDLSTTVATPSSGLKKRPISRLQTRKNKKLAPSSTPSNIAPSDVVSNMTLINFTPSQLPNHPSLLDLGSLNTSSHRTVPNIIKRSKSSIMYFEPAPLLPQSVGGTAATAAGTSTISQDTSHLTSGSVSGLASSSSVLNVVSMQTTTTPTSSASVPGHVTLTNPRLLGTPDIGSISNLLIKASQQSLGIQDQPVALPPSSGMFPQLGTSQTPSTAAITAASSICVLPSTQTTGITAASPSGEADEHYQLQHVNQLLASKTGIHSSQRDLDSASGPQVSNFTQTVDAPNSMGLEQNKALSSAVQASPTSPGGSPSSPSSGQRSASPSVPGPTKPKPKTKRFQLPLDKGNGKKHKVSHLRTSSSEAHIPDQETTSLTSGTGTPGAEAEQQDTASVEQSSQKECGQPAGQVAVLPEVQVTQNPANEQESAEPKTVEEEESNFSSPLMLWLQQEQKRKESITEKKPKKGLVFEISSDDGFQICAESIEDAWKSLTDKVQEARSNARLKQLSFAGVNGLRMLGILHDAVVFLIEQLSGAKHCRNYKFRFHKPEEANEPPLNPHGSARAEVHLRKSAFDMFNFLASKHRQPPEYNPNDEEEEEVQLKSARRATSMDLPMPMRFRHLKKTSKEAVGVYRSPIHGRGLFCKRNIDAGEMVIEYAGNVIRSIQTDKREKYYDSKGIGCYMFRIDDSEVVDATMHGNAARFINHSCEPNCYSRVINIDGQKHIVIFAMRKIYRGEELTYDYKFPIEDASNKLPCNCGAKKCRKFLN
Text: The MLL (Mixed Lineage Luekemia) gene is involved in chromosomal translocation that results in either acute lymphoid leukemia (ALL) or acute myeloid leukemia (AML). Chromasomal translocation of MLL gene is responsible for the fusion of N-terminal MLL to more than 60 different partner genes in frame. Many of the MLL partner genes contain transcription activation domains or function as transcriptional activators. Despite the heterogeneity of fusion partners, the N-terminus of MLL fusion proteins always consists of the N-terminal menin binding motif and the CXXC domain. The MLL-CXXC domain specifically recognizes unmethylated CpG sequences of the HOX-A gene. Disruption of the MLL-CXXC and HOX-A gene interaction leads to down regulation of HOX-A gene expression and may potentially reverse leukemogenesis. We have miniaturized and optimized an in-vitro assay to screen for inhibitors of the MLL-CXXC domain and HOX-A DNA interaction, which could have utility in MLL fusion leukemias.
This is a hit validation assay that tests this hits identified in the primary screen in this secondary screen, using an HTRF a read-out.
NIH Molecular Libraries Probe Production Network [MLPCN]
NIH Chemical Genomics Center [NCGC]
PI Name: John Bushweller, University of Virgina
One microliter of 7microM GST-MLL-CXXC solution prepared in assay buffer (50 mM TRIS-HCl pH 7.5, 50 mM NaCl, 1 mM DTT, 0.05% BSA) was dispesed into a 1536 well plate. Compound solution and unlabeled HOX-A9 was tranferred into the assay plate using the Kalypsys 1536-pin tool and incubated at room temperature for 5 min. One microL of 50nM Biotinylated-HOX-A9 solution prepared in assay buffer was dispensed into the assay plate; centrifuge for 30 seconds at 1000 RPM; and incubated for 30 min at room temperature. Next, 3 microL/well detection reagent mixture of 2.8 nM Eu3+-Cryptate-anti-GST-AB and 100 nM Streptavidin linked XL665 (Cisbio, MA) was added. RT-FRET read was taken after 60min of room temp incubation using the PerkinElmer Envision plate reader equipped with Eu3+ HTRF optimized filter set; EX 337nm / EM […].
% is set by controls: 0 for no effect and ±100 for the full control effect.
Note: nearly all actives have a fitted effect of over 80% in size.

Activity change, negative = inhibition, inactive:
COc1ccc(S(=O)(=O)/N=C2\C=C(NS(=O)(=O)c3ccccc3)C(=O)c3ccccc32)cc1 74.8%, COc1ccc(-c2onc3ccc(C(C)=O)cc23)cc1 6.05%, COc1cc(/C=C2/C(=O)NN(c3ccc(F)cc3)C2=O)cc([N+](=O)[O-])c1O 84.9%, O=C1NN(c2ccccc2)C(=O)/C1=C/c1ccc(-c2cccc(C(=O)O)c2)o1 7.82%
